Data taken from paper PMC5540273 (PLoS ONE, 2017).
Where two headings read alike, the source gives them in different places.

Key:
[1] = test system: FYN; conditions: concentration: 1 μM, replicates: in singlicate; n = 1
[2] = test system: GAK; conditions: concentration: 1 μM, replicates: in singlicate; n = 1
[3] = test system: T1, GCN2(Kin.Dom.2,S808G); conditions: concentration: 1 μM, replicates: in singlicate; n = 1
T1 construct: gene EIF2AK4

[4] = test system: GRK1; conditions: concentration: 1 μM, replicates: in singlicate; n = 1
[5] = test system: T2, GRK2; conditions: concentration: 1 μM, replicates: in singlicate; n = 1
T2 construct: gene ADRBK1

[6] = test system: T3, GRK3; conditions: concentration: 1 μM, replicates: in singlicate; n = 1
T3 construct: gene ADRBK2

[7] = test system: GRK4; conditions: concentration: 1 μM, replicates: in singlicate; n = 1
[8] = test system: GRK7; conditions: concentration: 1 μM, replicates: in singlicate; n = 1
[9] = test system: GSK3A; conditions: concentration: 1 μM, replicates: in singlicate; n = 1
[10] = test system: GSK3B; conditions: n = 1
[11] = concentration: 1 μM, replicates: in singlicate
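Further: KINOMEscan kinase panel screen.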

Compound	%Inh [1] [%]	%Inh [2] [%]	%Inh [3] [%]	%Inh [4] [%]	%Inh [5] [%]	%Inh [6] [%]	%Inh [7] [%]	%Inh [8] [%]	%Inh [9] [%]	%Inh [10, 11] [%]	%Inh ([10]; 1 µM) [%]
COC(=O)Nc1nc2ccc(Oc3ccc(CC(=O)Nc4cc(C(F)(F)F)ccc4F)cc3)cc2[nH]1 [GW680903]	37	0	2	0	0	66	0	0	5	0	
O=C(Nc1n[nH]c2nc(-c3ccccc3)ccc12)C1CC1 [SB-708999]	0	17	0	10	0	28	9	0	77		12
Cc1cccc(Nc2nc(N[C@H]3CCCC[C@H]3N)ncc2C(N)=O)c1.Cl [GSK986310]	52	55	72	0	0	17	6	1	24	19	
O=C1NC(=O)C(c2ccccc2Cl)=C1Nc1cccc(Cl)c1 [SB-342409]	22	7	0	13	0	36	26	0	45		33
CC(C)c1nc(-c2ccc(F)c(NS(=O)(=O)c3c(F)cccc3F)c2)c(-c2ccnc(Nc3ccc(N4CCOCC4)nc3)n2)s1 [GSK1804250]	95.9	92.1	100	0	6	7	9	0	40	23	
CN(c1ccc(NC(=O)N2CCN(CCCN3CCOCC3)CC2)cc1)c1ccnc(Nc2ccc(CS(C)(=O)=O)cc2)n1.Cl [GW830899]	18	59	0	0	0	0	43	0	0	0	
Fc1cc(Cl)ccc1Nc1ccnc2cc(-c3ccc(CN4CCOCC4)o3)ccc12 [GW560109]	90.9	84	13	5	0	46	2	0	1	24	
COc1cc(Nc2nccc(N3CCC(NC(=O)Nc4ccc5c(c4)OCO5)C3)n2)cc(OC)c1OC (centres unmarked) [GSK1379766]	36	21	0	0	0	8	0	0	0	2	
Nc1cccc(-c2ccc3c(N)n[nH]c3c2)c1 [GSK2193613]	13	44	0	0	0	55	9	0	0	96.2	
COc1ccc(NC(=O)c2ccoc2)cc1-c1ccc(C(=O)NCC2CC2)cc1 [GW810437]	0	0	0	24	0	0	0	0	0	26	
COc1ccc(C2=C(Nc3cccc(O)c3)C(=O)NC2=O)cc1 [SB-390766]	34	0	61	0	0	33	0	0	41		35
O=C(O)C(F)(F)F.O=c1[nH]ccc2nc(N[C@@H]3CCNC3)nc(Nc3cc(Cl)cc(Cl)c3)c12 [GSK2188764]	52	74	69	92	47	32	86	70	49	19	
Cl.O=C(Nc1ccc(Oc2ccc3[nH]c(NC(=O)c4ccco4)nc3c2)cc1)Nc1cc(C(F)(F)F)ccc1F [GW683134]	42	0	10	0	0	11	100	0	0	9	
COc1cccc(-c2nc(-c3ccccc3)[nH]c2-c2ccncc2)c1 [SB-610250]	24	72	1	0	0	49	0	0	0	19	
Cl.Cl.NCC(NC(=O)c1cc(-c2cccnc2)c(-c2ccnc3[nH]ccc23)s1)c1ccccc1 (centres unmarked) [GSK1323434]	6	88	0	0	8	39	4	21	34	22	
COc1cccc(NC(=O)NCCNc2ccnc(Nc3ccc(F)cc3)n2)c1 [GSK1379879]	0	0	0	0	0	68	0	0	11	16	
CCOc1nccc(-c2c(-c3ccc(F)cc3)ncn2C2CCNCC2)n1 [SB-249175]	6	8	40	11	3	0	15	14	0	49	
CC(C)c1nc(-c2cccc(NS(=O)(=O)c3c(F)cccc3F)c2)c(-c2ccnc(Nc3ccc(N4CCOCC4)nc3)n2)s1.Cl [GSK1723980]	98.6	91.2	100	9	0	0	0	0	74	15	
CC(C)NCC(Cc1ccccc1)NC(=O)c1cc(Br)c(-c2ccnc3[nH]ccc23)s1.Cl.Cl (centres unmarked) [GSK1383281]	2	51	33	72	79	87	0	91.5	7	0	
Nc1ncc(-c2ccc3nccc(-c4ccncc4)c3c2)cc1S(=O)(=O)N1CCCCC1 [GSK1693850]	0	11	4	21	0	0	8	11	22	13	
COc1cc(Nc2ccnc3cc(-c4ccncc4)ccc23)cc(OC)c1OC.Cl [GW494610]	75	84	0	4	0	35	5	0	10	0	
O=C(Nc1n[nH]c2nc(-c3cccc(O)c3)ccc12)C1CC1 [SB-711805]	0	23	12	24	0	0	24	3	98.8		96.3

Compound	%Inh [1] [%]	%Inh [2] [%]	%Inh [3] [%]	%Inh [4] [%]	%Inh [5] [%]	%Inh [6] [%]	%Inh [7] [%]	%Inh [8] [%]	%Inh [9] [%]	%Inh [10, 11] [%]	%Inh ([10]; 1 µM) [%]
CSc1ccc(NC2=C(c3ccc(Cl)cc3)C(=O)NC2=O)cc1 [SB-317658]	4	12	0	2	21	12	5	26	37		0
Nc1ncc(-c2cn[nH]c2)c2scc(-c3ccc4c(c3)CCN4C(=O)Cc3ccccc3)c12 [GSK2593067]	65	32	97.8	10	0	0	0	0	2	11	
CCn1c(-c2nonc2N)nc2c(-c3ccccc3)ncc(OCCCN)c21.O=C(O)C(F)(F)F.O=C(O)C(F)(F)F [GSK260205]	0	83	0	0	0	63	0	0	15	17	
Cc1ccc(NC(=O)c2ccc(Cl)c(Cl)c2)cc1-c1ccc(C(=O)Nc2ccncc2)cc1 [GSK1398460]	31	45	8	0	0	24	4	0	6	15	
CNc1nccc(-c2ccc3c(N)n[nH]c3c2)n1 [GSK2206003]	17	69	0	0	15	23	46	14	14	0	
COc1cc(Nc2nccc(N3CCC(NS(=O)(=O)c4ccc(NC(C)=O)cc4)CC3)n2)cc(OC)c1OC [GSK1379825]	67	44	0	0	62	44	0	0	0	10	
Cc1cc(-c2c(-c3ccc(F)cc3)ncn2CCCN2CCOCC2)nc(N)n1 [SB-222517]	0	5	0	31	0	4	20	0	0	32	
N#Cc1cnc2cc(-c3cnc(CNCCN4CCOCC4)s3)ccc2c1Nc1ccc(Oc2ccccc2)cc1 [GW664114]	93.2	43	100	0	0	27	0	0	6	10	
Cl.N#CCc1ccc(Nc2nccc(Nc3ccc(Oc4ccccc4)cc3)n2)cc1 [GW639905]	74	31	36	0	0	45	0	0	0	8	
Cc1nn2c(=O)cc(N3CCO[C@H](C)C3)nc2n1Cc1cccc(Cl)c1Cl [GSK2373693]	7	8	0	11	0	17	3	0	0	69	
CC(C)(C)c1ccc(C(=O)Nc2cn3cc(-n4ccnc4)ccc3n2)cc1	21	0	27	42	51	0	12	21	2	14	
Cc1ccc(O)cc1Nc1ccnc2ccc(C(C)(C)C)cc12 [GW856805]	96.5	61	5	28	0	28	17	37	0	28	
O=C(Nc1n[nH]c2cc(-c3cccs3)ccc12)C1CC1 [SB-731284]	0	0	0	56	0	0	47	0	52		57
Cc1ccc(NC(=O)c2ccnc(N3CCCCC3)c2)cc1-c1ccc(C(=O)NCC2CC2)cc1 [GW775610]	2	0	14	8	16	14	19	0	0	0	
Cc1ccc(C)c(NC(=O)Nc2ccc(C)c(-c3ccc(C(=O)Nc4ccncc4)cc3)c2)c1 [GSK1398473]	25	0	0	0	0	9	0	0	0	12	
c1ccc(Oc2ccc(Nc3ccnc4cc(-c5ccc(CN6CCCCC6)o5)ccc34)cc2)nc1 [GW567143]	74	79	24	0	0	8	0	0	4	8	
CN(c1ccc(NC(=O)Nc2cccc(Cl)c2)cc1)c1ccnc(N)n1.Cl [GW830707]	10	10	0	0	0	1	0	1	17	1	
CN(C)CCOc1ccc(-c2cc(-c3ccc(Cl)c(O)c3)c(-c3ccncc3)[nH]2)cc1.Cl.Cl [SB-684387]	78	42	0	43	0	21	0	17	41	10	
Cn1cc(-c2ccc3c(c2)CCN3C(=O)Cc2cc(F)cc(C(F)(F)F)c2)c2c(N)ncnc21 [GSK2635225]	41	21	2	0	0	0	3	0	8	2	
CCNC(=O)/C=C/c1n[nH]c2cc(Sc3ccccc3C(=O)NC)ccc12	0	13	6	14	25	20	0	0	18	29	
O=C(Nc1c(F)cccc1F)c1cc(C(=O)c2ccccc2F)c[nH]1 [GSK1326180]	0	0	0	0	0	35	0	0	10	1	
Cc1ccc(Nc2ccnc(Nc3ccc(C)c(F)c3)n2)cc1O.Cl [GW582868]	79	53	36	100	0	70	0	0	14	7	
